Results: the supplement of paper PMC11732987, “Enantioselective OTUD7B fragment discovery through chemoproteomics screening and high-throughput optimisation” (Communications Chemistry, 2025)

Tests used:
Assay in all cases: log2 ratio of Biotin-Ahx-Ub-VS probe labelling (fragment/DMSO); higher = less target engagement (more negative = stronger competition), active = hit call of the paper (q ≤ 0.05, log2 ratio ≤ -1)
Conditions in all cases: compound concentration: 200 uM; treatment time: 3 h
USP9X = USP9X (UniProt Q93008)
Outline: (§1)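 Fragment (200 µM) or vehicle was incubated for 3 h with triplicate HEK293T lysate samples of 495 µg, which were then treated with Biotin-Ahx-Ub-VS at 0.5 µM final for 1 h. Labelled DUBs were enriched on NeutrAvidin, digested with LysC and trypsin, and analysed by diaPASEF LC-MS/MS. Values are average log2 fragment/vehicle ratios from an unpaired t-test on global-median-normalised Spectronaut label-free quantities, using proteins with ≥2 unique peptides.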

UniProt O00487 = molecular target: UniProt O00487
Outline: as §1

UniProt O00507 = molecular target: UniProt O00507
Outline: as §1

UniProt P51784 = molecular target: UniProt P51784
Outline: as §1

UniProt Q5T2D3 = molecular target: T1, UniProt Q5T2D3
T1 sequence (whole entry): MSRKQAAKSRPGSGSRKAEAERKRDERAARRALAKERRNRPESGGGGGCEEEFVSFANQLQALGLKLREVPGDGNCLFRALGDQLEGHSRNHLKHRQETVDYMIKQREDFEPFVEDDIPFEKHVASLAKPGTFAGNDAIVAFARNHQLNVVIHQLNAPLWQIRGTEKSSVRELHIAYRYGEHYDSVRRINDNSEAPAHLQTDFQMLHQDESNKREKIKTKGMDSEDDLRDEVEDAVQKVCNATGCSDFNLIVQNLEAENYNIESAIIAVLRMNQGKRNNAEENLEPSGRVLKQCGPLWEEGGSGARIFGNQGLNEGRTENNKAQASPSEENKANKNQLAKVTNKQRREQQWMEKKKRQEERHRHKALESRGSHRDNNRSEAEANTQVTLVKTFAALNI
Outline: as §1

UniProt Q8TE49 = molecular target: T2, UniProt Q8TE49
T2 sequence (whole entry): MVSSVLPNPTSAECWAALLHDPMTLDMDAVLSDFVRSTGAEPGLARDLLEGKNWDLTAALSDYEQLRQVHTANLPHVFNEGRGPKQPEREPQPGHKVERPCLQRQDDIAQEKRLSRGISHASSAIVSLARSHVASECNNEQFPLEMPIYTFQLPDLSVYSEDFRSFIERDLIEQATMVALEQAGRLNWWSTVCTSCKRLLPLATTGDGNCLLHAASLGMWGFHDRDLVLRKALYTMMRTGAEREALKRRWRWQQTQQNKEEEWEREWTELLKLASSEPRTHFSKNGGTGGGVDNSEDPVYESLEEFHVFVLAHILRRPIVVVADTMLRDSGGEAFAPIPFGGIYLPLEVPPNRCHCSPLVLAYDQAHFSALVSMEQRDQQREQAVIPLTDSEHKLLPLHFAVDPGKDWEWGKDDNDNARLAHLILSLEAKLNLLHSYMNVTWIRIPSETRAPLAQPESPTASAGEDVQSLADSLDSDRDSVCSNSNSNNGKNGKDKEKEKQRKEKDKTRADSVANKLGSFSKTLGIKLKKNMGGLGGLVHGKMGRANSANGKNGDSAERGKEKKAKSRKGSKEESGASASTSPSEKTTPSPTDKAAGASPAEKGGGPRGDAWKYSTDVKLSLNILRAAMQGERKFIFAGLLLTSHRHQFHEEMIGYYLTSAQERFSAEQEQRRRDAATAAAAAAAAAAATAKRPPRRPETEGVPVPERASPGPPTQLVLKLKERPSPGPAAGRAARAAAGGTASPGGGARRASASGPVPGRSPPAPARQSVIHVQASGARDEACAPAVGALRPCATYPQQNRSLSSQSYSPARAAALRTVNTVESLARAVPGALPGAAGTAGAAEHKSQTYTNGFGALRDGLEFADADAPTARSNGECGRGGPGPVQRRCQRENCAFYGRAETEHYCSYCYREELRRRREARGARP
Outline: as §1

UniProt Q9P2H5 = molecular target: T3, UniProt Q9P2H5
T3 sequence (whole entry): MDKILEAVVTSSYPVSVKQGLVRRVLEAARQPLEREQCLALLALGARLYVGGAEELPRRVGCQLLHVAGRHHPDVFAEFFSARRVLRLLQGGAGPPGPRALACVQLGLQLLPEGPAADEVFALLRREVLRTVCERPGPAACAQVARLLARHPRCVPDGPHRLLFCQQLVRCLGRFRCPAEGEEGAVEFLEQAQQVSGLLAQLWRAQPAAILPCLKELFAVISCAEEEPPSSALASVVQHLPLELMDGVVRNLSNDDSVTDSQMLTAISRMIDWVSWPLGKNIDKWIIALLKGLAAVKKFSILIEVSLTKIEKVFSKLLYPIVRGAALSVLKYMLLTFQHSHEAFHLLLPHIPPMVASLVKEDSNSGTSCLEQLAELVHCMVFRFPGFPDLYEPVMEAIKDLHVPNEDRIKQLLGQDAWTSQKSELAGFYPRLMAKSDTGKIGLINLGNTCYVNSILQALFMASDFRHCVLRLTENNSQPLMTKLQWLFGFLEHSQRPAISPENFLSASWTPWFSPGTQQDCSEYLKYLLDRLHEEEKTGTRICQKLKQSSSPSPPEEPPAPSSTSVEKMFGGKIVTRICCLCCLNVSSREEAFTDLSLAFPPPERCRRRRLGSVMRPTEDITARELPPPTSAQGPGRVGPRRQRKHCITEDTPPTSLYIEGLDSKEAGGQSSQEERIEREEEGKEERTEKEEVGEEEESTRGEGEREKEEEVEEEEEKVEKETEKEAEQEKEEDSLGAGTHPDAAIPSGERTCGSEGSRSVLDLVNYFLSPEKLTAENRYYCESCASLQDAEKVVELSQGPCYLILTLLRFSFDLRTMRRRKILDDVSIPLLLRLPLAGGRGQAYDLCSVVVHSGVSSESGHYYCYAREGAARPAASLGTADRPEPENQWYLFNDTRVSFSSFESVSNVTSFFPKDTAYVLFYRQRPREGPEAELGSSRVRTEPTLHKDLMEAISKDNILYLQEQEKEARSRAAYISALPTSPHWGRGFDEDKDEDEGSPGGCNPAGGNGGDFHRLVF
Outline: as §1

UniProt Q9UGI0 = molecular target: T4, UniProt Q9UGI0
T4 sequence (whole entry): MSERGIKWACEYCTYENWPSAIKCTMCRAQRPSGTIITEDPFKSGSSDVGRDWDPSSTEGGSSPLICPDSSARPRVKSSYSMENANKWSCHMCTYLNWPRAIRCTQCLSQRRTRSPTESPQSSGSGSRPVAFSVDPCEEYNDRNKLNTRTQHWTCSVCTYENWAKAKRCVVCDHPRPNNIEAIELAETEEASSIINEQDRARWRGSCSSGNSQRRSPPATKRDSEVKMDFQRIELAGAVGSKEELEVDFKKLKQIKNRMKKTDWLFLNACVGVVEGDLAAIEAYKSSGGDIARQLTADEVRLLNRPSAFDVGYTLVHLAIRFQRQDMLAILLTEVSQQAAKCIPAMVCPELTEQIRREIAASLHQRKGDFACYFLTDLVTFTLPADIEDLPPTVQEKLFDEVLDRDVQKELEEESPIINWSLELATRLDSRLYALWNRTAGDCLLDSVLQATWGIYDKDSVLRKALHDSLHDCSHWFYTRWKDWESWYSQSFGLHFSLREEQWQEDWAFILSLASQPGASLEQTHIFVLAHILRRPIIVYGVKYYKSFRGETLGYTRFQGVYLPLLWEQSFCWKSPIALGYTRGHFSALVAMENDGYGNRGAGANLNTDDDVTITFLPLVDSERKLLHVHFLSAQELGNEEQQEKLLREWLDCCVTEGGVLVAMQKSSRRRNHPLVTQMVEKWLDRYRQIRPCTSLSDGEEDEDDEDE
Outline: as §1

YOD1 = molecular target: T5, YOD1 (UniProt Q5VVQ6)
T5 sequence (whole entry): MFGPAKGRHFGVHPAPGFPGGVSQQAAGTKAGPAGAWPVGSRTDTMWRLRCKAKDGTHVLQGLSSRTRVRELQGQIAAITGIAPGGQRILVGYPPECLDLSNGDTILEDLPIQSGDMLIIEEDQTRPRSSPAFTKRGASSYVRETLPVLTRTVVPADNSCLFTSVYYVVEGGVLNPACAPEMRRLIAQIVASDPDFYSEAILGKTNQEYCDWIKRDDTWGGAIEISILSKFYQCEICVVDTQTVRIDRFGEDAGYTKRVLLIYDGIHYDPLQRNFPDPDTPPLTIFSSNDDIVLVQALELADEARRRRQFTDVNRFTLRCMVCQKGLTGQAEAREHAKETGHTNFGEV
Outline: as §1

Measured: log2 ratio of Biotin-Ahx-Ub-VS probe labelling

UniProt P51784, sequence (P51784 whole entry): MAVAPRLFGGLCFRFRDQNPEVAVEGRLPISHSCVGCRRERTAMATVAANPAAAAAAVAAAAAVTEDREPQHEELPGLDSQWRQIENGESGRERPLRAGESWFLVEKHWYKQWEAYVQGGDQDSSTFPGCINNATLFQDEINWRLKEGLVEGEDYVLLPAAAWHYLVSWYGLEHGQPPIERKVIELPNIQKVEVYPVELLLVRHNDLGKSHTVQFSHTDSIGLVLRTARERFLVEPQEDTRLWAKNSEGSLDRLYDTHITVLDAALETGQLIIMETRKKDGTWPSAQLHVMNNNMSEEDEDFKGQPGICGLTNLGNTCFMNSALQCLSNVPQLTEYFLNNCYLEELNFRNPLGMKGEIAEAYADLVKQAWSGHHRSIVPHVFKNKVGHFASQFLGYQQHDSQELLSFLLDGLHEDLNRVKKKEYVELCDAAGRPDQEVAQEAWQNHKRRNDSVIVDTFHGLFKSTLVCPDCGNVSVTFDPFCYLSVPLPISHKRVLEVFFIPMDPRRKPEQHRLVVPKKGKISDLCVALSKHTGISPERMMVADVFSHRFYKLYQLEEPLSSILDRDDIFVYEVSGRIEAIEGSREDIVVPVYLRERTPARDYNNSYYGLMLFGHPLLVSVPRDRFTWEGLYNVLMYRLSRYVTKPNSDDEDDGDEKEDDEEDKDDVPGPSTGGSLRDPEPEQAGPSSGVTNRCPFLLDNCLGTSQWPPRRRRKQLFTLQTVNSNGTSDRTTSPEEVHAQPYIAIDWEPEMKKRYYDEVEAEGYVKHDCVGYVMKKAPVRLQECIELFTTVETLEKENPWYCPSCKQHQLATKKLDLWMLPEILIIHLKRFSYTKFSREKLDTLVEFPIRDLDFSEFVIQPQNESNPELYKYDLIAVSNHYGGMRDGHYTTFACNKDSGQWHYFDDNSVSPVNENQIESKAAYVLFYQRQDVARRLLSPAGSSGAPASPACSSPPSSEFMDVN
UniProt O00487, sequence (O00487 whole entry): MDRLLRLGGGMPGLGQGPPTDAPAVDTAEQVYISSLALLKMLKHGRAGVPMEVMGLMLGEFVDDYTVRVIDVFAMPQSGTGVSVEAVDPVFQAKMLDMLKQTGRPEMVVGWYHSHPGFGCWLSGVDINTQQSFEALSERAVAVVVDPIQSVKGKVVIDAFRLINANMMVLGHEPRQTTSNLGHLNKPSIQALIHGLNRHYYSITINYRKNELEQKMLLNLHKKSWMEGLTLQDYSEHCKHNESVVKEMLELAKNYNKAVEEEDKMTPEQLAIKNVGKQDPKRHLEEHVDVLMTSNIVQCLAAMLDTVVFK
UniProt O00507, sequence (O00507 whole entry): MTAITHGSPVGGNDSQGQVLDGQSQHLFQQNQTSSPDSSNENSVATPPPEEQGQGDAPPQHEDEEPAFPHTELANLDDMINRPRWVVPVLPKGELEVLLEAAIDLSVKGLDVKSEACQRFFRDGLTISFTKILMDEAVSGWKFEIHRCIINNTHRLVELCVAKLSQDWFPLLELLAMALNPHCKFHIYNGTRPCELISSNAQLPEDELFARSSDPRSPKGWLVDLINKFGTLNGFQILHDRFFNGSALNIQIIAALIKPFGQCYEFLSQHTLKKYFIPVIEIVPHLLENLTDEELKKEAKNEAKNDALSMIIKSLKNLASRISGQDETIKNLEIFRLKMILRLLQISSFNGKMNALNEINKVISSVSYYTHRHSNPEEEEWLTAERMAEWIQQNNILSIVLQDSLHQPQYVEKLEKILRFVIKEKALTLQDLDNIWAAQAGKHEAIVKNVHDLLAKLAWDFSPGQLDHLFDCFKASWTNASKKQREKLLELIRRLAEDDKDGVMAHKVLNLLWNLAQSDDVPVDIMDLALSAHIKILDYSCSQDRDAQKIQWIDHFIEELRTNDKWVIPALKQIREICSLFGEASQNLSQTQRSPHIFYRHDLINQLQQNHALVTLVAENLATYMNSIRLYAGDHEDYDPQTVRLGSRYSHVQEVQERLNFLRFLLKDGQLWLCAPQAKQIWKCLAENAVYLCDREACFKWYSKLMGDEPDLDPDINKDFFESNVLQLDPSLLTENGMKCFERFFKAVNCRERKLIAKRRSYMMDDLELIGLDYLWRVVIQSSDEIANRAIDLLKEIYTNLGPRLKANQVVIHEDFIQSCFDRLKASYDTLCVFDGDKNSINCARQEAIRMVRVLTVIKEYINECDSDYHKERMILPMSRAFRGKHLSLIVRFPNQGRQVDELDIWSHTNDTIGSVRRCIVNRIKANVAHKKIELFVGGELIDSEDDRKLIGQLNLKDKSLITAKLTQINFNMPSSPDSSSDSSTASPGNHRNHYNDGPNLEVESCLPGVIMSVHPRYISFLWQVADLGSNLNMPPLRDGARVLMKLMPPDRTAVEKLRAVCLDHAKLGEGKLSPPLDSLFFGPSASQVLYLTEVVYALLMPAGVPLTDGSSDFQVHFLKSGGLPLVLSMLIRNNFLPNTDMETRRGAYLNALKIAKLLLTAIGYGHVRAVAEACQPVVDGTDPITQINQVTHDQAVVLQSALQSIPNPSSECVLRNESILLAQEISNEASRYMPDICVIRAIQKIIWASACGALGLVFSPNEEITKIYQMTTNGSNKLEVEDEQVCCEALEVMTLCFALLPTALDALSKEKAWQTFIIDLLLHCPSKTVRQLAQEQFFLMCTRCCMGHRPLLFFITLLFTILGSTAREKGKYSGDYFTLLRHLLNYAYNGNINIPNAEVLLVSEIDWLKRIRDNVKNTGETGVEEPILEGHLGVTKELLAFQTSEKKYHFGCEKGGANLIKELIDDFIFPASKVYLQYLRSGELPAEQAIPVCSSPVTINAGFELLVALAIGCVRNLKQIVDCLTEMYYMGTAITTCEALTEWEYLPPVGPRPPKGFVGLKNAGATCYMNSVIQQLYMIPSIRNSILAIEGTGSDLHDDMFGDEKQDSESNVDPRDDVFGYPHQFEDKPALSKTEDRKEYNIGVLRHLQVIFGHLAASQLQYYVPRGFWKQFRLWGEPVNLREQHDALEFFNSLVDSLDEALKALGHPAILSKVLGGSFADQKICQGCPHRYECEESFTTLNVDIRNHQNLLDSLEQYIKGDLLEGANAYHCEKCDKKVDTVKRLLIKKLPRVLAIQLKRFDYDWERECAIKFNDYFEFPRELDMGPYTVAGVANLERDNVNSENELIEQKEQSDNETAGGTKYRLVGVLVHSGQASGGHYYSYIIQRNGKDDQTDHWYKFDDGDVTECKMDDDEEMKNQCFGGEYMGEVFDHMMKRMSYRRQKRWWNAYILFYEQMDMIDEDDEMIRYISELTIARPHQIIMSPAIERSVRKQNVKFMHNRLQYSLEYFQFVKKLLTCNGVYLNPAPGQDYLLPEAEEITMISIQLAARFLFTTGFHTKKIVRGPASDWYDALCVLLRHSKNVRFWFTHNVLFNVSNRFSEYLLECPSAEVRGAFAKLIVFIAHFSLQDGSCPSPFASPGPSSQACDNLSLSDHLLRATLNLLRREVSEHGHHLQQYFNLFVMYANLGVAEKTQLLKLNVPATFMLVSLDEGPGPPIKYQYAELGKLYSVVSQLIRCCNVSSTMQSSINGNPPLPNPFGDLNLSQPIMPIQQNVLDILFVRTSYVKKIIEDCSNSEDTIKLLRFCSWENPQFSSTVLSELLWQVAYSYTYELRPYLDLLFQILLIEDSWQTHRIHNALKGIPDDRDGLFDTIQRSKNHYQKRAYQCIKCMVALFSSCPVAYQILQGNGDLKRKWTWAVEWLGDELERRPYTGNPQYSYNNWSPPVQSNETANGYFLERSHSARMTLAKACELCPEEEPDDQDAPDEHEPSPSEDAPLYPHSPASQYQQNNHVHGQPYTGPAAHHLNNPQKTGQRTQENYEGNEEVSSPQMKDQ

O=C(CCl)Nc1ccc2c(c1)OC(F)(F)O2
inactive: USP9X -0.301 | UniProt O00487 0.0325 | UniProt O00507 -0.0305 | UniProt P51784 0.0816 | UniProt Q5T2D3 -0.375 | UniProt Q8TE49 -0.815 | UniProt Q9P2H5 -0.115 | UniProt Q9UGI0 -0.637 | YOD1 -0.0381
